In PubChem BioAssay (NCATS):
Records with an inconclusive call do not appear. Entries that show only a call come without a potency. Active and inactive are the calls of the source. Calls come from the whole dose curve; as a rule, active = well fitted curve in the direction sought with a large enough effect; inconclusive = small, poorly fitted or top-dose-only effect, or another doubt; inactive = no such curve, though single readings can be large; an effect the other way counts as inactive or inconclusive.

Experiments:
[1] = target: ATP-dependent 6-phosphofructokinase (Trypanosoma brucei brucei) (UniProt O15648); test: qHTS Assay to Find Inhibitors of T. brucei phosphofructokinase: hit validation (AID 492961);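 note: luminescence reports ADP formed as PFK phosphorylates fructose-6-phosphate with ATP; series mostly up to about 51 µM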
Method in brief: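 In this biochemical qHTS validation, titrated compounds were tested against 1.25 nM PFK with 0.1 mM ATP and 0.5 mM F6P. Percent activity came from controls lacking or containing enzyme.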

[2] = target: Ubiquitin carboxyl-terminal hydrolase 1 (Homo sapiens) (UniProt O94782); test: Inhibitors of USP1/UAF1: Pilot qHTS (AID 504865); note: nearly all actives have a fitted effect of over 35% in size; note: potency is the fitted concentration of half-maximal effect
Method in brief: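 Deubiquitinase activity followed as kinetic rhodamine fluorescence release from 150 nM Ub-Rho. 1 nM USP1/UAF1 with compound, after 15 min room-temperature preincubation, in HEPES pH 7.8 buffer containing TCEP, EDTA, BSA and Tween-20.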

Chain of ATP-dependent 6-phosphofructokinase (Trypanosoma brucei brucei) (O15648 whole entry, looked up): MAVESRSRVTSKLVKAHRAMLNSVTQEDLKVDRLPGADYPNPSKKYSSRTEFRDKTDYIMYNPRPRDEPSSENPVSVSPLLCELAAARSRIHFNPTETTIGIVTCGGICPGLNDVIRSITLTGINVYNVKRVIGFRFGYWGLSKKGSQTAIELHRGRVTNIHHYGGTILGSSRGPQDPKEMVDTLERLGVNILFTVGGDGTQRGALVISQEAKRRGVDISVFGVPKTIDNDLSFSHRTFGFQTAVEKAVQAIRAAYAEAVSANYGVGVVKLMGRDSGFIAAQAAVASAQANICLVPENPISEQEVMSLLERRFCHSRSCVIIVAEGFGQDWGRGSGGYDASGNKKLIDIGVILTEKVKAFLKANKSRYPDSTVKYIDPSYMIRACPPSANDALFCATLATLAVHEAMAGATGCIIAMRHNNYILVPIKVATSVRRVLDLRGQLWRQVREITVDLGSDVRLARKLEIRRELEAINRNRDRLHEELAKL
Chain of Ubiquitin carboxyl-terminal hydrolase 1 (Homo sapiens) (O94782 whole entry, looked up): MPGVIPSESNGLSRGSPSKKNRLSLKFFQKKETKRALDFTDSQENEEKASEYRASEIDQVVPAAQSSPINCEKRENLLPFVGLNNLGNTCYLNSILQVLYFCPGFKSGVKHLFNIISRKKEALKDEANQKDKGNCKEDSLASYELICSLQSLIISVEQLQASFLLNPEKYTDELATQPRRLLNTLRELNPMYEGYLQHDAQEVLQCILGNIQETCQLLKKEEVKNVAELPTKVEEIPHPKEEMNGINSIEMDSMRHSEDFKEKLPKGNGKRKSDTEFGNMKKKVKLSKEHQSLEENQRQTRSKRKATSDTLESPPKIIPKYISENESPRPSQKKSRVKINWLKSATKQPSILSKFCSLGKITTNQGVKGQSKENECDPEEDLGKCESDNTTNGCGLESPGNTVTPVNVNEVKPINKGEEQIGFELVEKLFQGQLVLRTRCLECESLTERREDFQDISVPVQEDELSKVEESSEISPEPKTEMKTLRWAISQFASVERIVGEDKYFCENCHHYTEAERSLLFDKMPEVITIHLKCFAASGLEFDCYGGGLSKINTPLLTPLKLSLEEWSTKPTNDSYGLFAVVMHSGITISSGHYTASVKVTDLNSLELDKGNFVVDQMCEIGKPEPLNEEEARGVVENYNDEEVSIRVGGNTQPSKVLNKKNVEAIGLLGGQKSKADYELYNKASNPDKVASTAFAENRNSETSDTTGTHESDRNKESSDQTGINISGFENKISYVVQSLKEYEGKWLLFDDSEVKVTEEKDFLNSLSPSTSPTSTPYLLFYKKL

Row | Structure (SMILES) | Potency [1] | Potency [2]
1 | CCOc1cc(OCC)c(C(=O)CCC(=O)O)cc1OCC | inactive | inactive
2 | O=C(Oc1cccc2cccnc12)c1ccccc1 | inactive | inactive
3 | O=C1C(O)=C(O)C(=O)C(O)=C1O | inactive | 50.1 µM (active)
4 | OC[C@H]1O[C@@H]2O[C@H]3[C@H](O)[C@@H](O)[C@@H](O[C@H]4[C@H](O)[C@@H](O)[C@@H](O[C@H]5[C@H](O)[C@@H](O)[C@@H](O[C@H]6[C@H](O)[C@@H](O)[C@@H](O[C@H]7[C@H](O)[C@@H](O)[C@@H](O[C@H]8[C@H](O)[C@@H](O)[C@@H](O[C@H]1[C@H](O)[C@H]2O)O[C@@H]8CO)O[C@@H]7CO)O[C@@H]6CO)O[C@@H]5CO)O[C@@H]4CO)O[C@@H]3CO | inactive | inactive
5 | CC(C)(C)CC(C)(C)c1ccc(O)c(-n2nc3ccccc3n2)c1 | inactive | inactive
6 | Clc1cccc(C(c2ccc3nc[nH]c3c2)n2ccnc2)c1 (centres undefined) | inactive | inactive
7 | CC1(COc2ccc(CC3SC(=O)NC3=O)cc2)CCCCC1 (centres undefined) | inactive | 20 µM (active)
8 | C[N+]1(C)CCC(=C(c2ccccc2)c2ccccc2)CC1 | inactive | inactive
9 | CN1CCN(c2cc3c(cc2F)c(=O)c(C(=O)O)cn3-c2ccc(F)cc2)CC1 | inactive | inactive
10 | NC(=O)C1(N2CCCCC2)CCN(CCCC(=O)c2ccc(F)cc2)CC1 | inactive | inactive
11 | O=[N+]([O-])c1cccc(S(=O)(=O)NCCNS(=O)(=O)c2cccc([N+](=O)[O-])c2)c1 | inactive | inactive
12 | O=C(O)c1ccc(S(=O)(=O)N(Cl)Cl)cc1 | inactive | inactive
13 | NCCNc1cccc2ccccc12 | inactive | inactive
14 | Cc1ccc(O)c([C@H](CCN(C(C)C)C(C)C)c2ccccc2)c1 | inactive | inactive
15 | O=C(CCN1CCN2CCCC2C1)N1c2ccccc2Sc2ccc(Cl)cc21 (centres undefined) | inactive | inactive
16 | O=c1[nH]c(=O)n([C@H]2C[C@H](O)[C@@H](CO)O2)cc1F | inactive | inactive
17 | O[C@@H](c1cc(C(F)(F)F)nc2c(C(F)(F)F)cccc12)[C@H]1CCCCN1 | inactive | inactive
18 | OCc1ccccn1 | inactive | inactive
19 | CCCCCCCCCCCCCC[N+](C)(C)Cc1ccccc1 | inactive | 28.2 µM (active)
20 | COc1cc(C)nc(-n2nc(C)cc2OC)n1 | inactive | inactive
21 | Cc1ccc(-c2ncc(Cl)cc2-c2ccc(S(C)(=O)=O)cc2)cn1 | inactive | inactive
22 | CCNC(=O)/C=C/c1cccc(Br)c1 | inactive | inactive
23 | Cc1cc(NS(=O)(=O)c2ccc(N)cc2)nc(C)n1 | inactive | inactive
24 | Cc1ccccc1OCC(O)CO (centres undefined) | inactive | inactive
25 | O=C(NCCc1c[nH]c2ccccc12)c1cccnc1 | inactive | inactive
26 | NS(=O)(=O)Cc1noc2ccccc12 | inactive | inactive

Row | Structure (SMILES) | Potency [1] | Potency [2]
27 | Nc1ccc(S(=O)(=O)NCc2ccccc2)cc1 | inactive | inactive
28 | c1ccc(CC2=NCCN2)cc1 | inactive | inactive
29 | CN1CCC(OC(c2ccccc2)c2ccccc2)CC1 | inactive | inactive
30 | OCCOCCN1CCN(C2=Nc3ccccc3Sc3ccccc32)CC1 | inactive | inactive
31 | NCc1ccccc1Sc1ccccc1CO | inactive | inactive
32 | CC(=O)Nc1ccc(CC(=O)O)cc1 | inactive | inactive
33 | O=C(O)P(=O)(O)O | inactive | inactive
34 | CN(C)CCOC(c1ccc(Cl)cc1)c1ccccn1 (centres undefined) | inactive | inactive
35 | CCOC(=O)Nc1ccc2c(c1)N(C(=O)CCN1CCOCC1)c1ccccc1S2 | inactive | inactive
36 | NC(=S)N/N=C/c1cccnc1 | inactive | inactive
37 | CC1=C(C(=O)O)N2C(=O)[C@@H](NC(=O)[C@H](N)c3ccccc3)[C@H]2SC1 | inactive | inactive
38 | Cc1cccc(C)c1NC(=O)CN1CCCC1 | inactive | inactive
39 | Cc1cc(CC(=O)O)c(C)n1-c1ccc(Cl)cc1 | inactive | inactive
40 | Cc1cc(-c2ccccc2)nnc1NCCN1CCOCC1 | inactive | inactive
41 | CCCCCCCCOc1ccc(C(=O)c2ccccc2)c(O)c1 | inactive | inactive
42 | COc1ccc(/C=N/NC(=O)c2ccncc2)cc1OC | inactive | inactive
43 | NS(=O)(=O)c1cc(C(=O)O)cc(N2CCCC2)c1Oc1ccccc1 | inactive | inactive
44 | CN(C)CCN1C(=O)c2ccccc2N(C)c2ccccc21 | inactive | inactive
45 | CCCCCCCC/C=C\CCCCCCCCN | inactive | inactive
46 | O=S(=O)(O)c1ccc(O)cc1 | inactive | inactive
47 | CCOC(=O)c1c(N)sc2c1CCN(Cc1ccccc1)C2 | inactive | inactive
48 | O=C(NC1CCN(CCc2c[nH]c3ccccc23)CC1)c1ccccc1 | inactive | inactive
49 | NC(=O)n1c(O)c(C(=O)c2cccs2)c2cc(Cl)ccc21 | inactive | inactive
50 | CN(C)C(=O)Nc1ccc(Cl)c(Cl)c1 | inactive | inactive
51 | O=C(Nc1ccc([N+](=O)[O-])cc1)Nc1ccc([N+](=O)[O-])cc1 | inactive | inactive
52 | CC1CCc2c(N3CCC(O)CC3)c(F)cc3c(=O)c(C(=O)O)cn1c23 (centres undefined) | inactive | inactive
